# Screening results (PubChem)
# The list is not random: actives were taken first. Their share in the collection is about 3.3%.
# CASP6 VEID inh – inhibitors of human caspase-6; P55212; purified caspase-6, Z-VEID-R110 cleavage fluorescence; inhibition, % at 12.5 µM; actives 0.53% (n = 350,000); AID 686996;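 active = mean inhibition across replicates at least about 35%, with every replicate also reaching that limit, limit read from the data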;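 note: 0% = median of neutral control wells and 100% = no fluorescence left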
# Target sequence (P55212 24-179 limits assumed): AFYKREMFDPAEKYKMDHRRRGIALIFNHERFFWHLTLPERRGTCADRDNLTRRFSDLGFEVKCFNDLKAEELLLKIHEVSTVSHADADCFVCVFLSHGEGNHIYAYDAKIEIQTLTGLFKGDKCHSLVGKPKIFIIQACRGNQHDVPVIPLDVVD
# Target sequence (P55212 194-293 limits assumed): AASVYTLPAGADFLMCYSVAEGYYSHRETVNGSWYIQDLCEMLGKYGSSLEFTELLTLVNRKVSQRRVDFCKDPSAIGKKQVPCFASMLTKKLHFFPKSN
# FGF22 binding – FGF22 (human) thermal shift binding. Q9HCT0. recombinant FGF22 thermal shift, SYPRO orange fluorescence; percent of sucrose octasulfate shift, DMSO zero. activity (Tm shift, normalised), % at 9.99 µM. actives 1.5% (n = 340,000);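 active = mean Tm shift, scaled 0 neutral to 100 positive control, at about 1.3% or above, every replicate too, limit read from the data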
# ERAP1 inh – ERAP1 (human) enzyme inhibition; inhibition, % at 10.7 µM; Q9NZ08; actives 0.15% (n = 340,000); recombinant ERAP1, Leu-AMC fluorescence, 60 min; AID 652197;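 active = mean replicate inhibition of at least 30%, or all replicates individually reaching that 30% level; inactive = mean below 30% and not every replicate reaching it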;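 note: 0% = neutral control wells and 100% = L-leucinethiol positive control wells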
# INS-1E GSIS act – GLuc luminescence reporter in INS-1E cells, primary screen for activators of glucose-dependent secretion of insulin; activation, % at 16.6 µM; actives 0.61% (n = 370,000); AID 743287; INS-1E GLuc reporter insulin secretion, 2-3 h;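 active = lowest replicate activation of at least 40%, so every replicate reaches that level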;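 note: 0% = median of neutral control wells and 100% = median of IBMX positive control wells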
# SIRT5 block – sirtuin-5 (human) deacylase inhibition; Q9NXA8; Purified SirT5, succinyl-peptide AMC, trypsin-coupled fluorescence; inhibition, % at 15 µM; actives 1.1% (n = 330,000); AID 652115; in the data active = inhibition above about 15%
# Target sequence (Q9NXA8 whole entry, looked up): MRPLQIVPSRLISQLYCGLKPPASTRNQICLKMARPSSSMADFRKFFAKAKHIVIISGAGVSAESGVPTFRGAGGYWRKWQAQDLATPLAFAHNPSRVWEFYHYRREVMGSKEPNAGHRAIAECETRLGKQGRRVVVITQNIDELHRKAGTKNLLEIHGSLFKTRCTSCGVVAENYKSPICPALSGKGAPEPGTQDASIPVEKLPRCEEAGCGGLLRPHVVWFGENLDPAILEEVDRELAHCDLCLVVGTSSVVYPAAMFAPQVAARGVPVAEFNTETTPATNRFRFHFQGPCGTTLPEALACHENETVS
# * hit, by the source's call; · = no result shown.
SMILES,CASP6 VEID inh,FGF22 binding,ERAP1 inh,INS-1E GSIS act,SIRT5 block
CN(C)S(=O)(=O)c1ccc(C(=O)OCc2nnc(-c3ccccc3)o2)cc1,1,0,0,-3,0
CN(Cc1ccccc1)c1ncnc2[nH]ncc12,-8,0,-1,40*,·
O=C(NC1CCCC1)N1CC2(C1)[C@H](c1ccccc1)[C@@H](CO)N2S(=O)(=O)Cc1ccccc1,3,·,-3,1,2
CCS(=O)(=O)c1nc(S(=O)(=O)c2ccc(C)cc2)c(N2CCC(O)CC2)s1,1,0,-2,41*,0
C[C@@H]1CCCCO[C@H](CN(C)S(=O)(=O)c2ccc(Cl)cc2)[C@@H](C)CN([C@@H](C)CO)C(=O)c2cc(NS(=O)(=O)c3ccc(F)cc3)ccc2O1,-8,0,4,-3,0
Cc1ccc(S(=O)(=O)N/N=C/c2ccc(O)cc2O)cc1[N+](=O)[O-],3,1,·,10,0
C[C@H](CO)N1C[C@H](C)[C@H](CN(C)Cc2ccc(Oc3ccccc3)cc2)Oc2ccc(NS(=O)(=O)c3ccccc3)cc2CC1=O,52*,0,0,-15,12
O=C1CCCN1CCc1cccc2ccccc12,-2,43*,-6,27,-5
COc1ccccc1-c1ccc2n(c1=O)C[C@@H]1[C@@H](CO)[C@H](C(=O)N3CCCCC3)[C@H]2N1CC1CC1,-1,0,0,0,20*
O=[N+]([O-])c1ccc(COc2ccc(-c3[nH]ncc3-c3ccc(Cl)cc3)c(O)c2)cc1,·,·,·,41*,·
C[C@H](CO)N1C[C@H](C)[C@H](CN(C)Cc2ccncc2)Oc2ccc(NC(=O)CCN3CCOCC3)cc2C1=O,0,0,-4,7,25*
C[C@@H]1CN([C@H](C)CO)C(=O)c2cc(NC(=O)Nc3cccc4ccccc34)ccc2O[C@H]1CN(C)C(=O)Nc1ccc(F)cc1,3,0,-2,13,2
COc1ccc(NC2=Nc3ccccc3N3C2=Nc2c(c(C)nn2-c2ccc(C)cc2)C3c2cccnc2)cc1 (configuration not stated),·,·,·,-10,·
CN1CCN(C(=O)C[C@H]2CC[C@H]3[C@H](COc4ccc(NC(=O)c5ccc(F)c(F)c5)cc4C(=O)N3C)O2)CC1,-1,0,0,7,1
CCCNC(=O)N1CC2(CN(C(=O)CC3CC3)C2)c2c(n(C)c3cc(OC)ccc23)[C@@H]1CO,·,0,·,24,·
O=C1CC(c2ccccc2)CC(O)=C1C=Nc1ccccc1 (configuration not stated),-2,44*,7,10,3
COc1cccc(C#Cc2ccc([C@H]3[C@@H](CO)N4C(=O)CN(S(=O)(=O)c5ccccc5C)C[C@H]34)cc2)c1,0,-1,-1,5,-1
CCc1nc2c(OCc3ccccc3C)cccn2c1N(C)C(=O)c1ccco1,0,0,0,61*,·
COc1cccc(C(=O)NCC(=O)OCC(=O)c2ccccc2)c1,·,·,·,4,·
CCC(=O)N1C[C@@H](C)[C@@H](OC)CN(C)C(=O)c2cc(NC(=O)c3cc(C)on3)ccc2OC[C@@H]1C,·,·,·,3,·
Cc1ccc(-c2ccc3c(c2)O[C@H](CN(C)Cc2cccnc2)[C@H](C)CN([C@H](C)CO)S3(=O)=O)cc1,3,0,1,4,18*
Cc1ccc(S(=O)(=O)Nc2ccc3c(c2)C(=O)N([C@@H](C)CO)C[C@H](C)[C@@H](CN(C)S(=O)(=O)c2ccc(Cl)cc2)OCCCC[C@H](C)O3)cc1,·,0,·,3,·
C[C@H](CO)N1C[C@H](C)[C@H](CN(C)Cc2ccc(Oc3ccccc3)cc2)Oc2ccc(NC(=O)CCC(F)(F)F)cc2CC1=O,·,0,·,-26,·
CCN(CC)C(=O)CN(C)S(=O)(=O)c1cccc2nsnc12,·,·,·,16,·
C[C@H](CO)N1C[C@H](C)[C@H](CN(C)Cc2cccc(C(F)(F)F)c2)Oc2ncc(-c3ccc(F)cc3)cc2C1=O,1,0,1,-5,18*
SMILES,CASP6 VEID inh,FGF22 binding,ERAP1 inh,INS-1E GSIS act,SIRT5 block
COc1ccc2cc(CN(CC3CCCO3)C(=S)NCc3ccco3)c(=O)[nH]c2c1 (configuration not stated),-1,43*,3,-7,2
Cc1ccc(S(=O)(=O)N(C)C[C@H]2Oc3ccc(NS(=O)(=O)c4ccccc4)cc3C(=O)N([C@H](C)CO)C[C@@H]2C)cc1,3,0,-1,-8,2
C=C(C)C(=O)Nc1cccc(C2=NOC3(C2)C[C@H](C(N)=O)N(C(=O)c2ccccc2C(=O)c2ccccc2)C3)c1 (some centres not stated),63*,0,-3,·,2
C[C@H](CO)N1C[C@H](C)[C@@H](CN(C)Cc2ccc(Oc3ccccc3)cc2)Oc2ccc(NC(=O)CCCN(C)C)cc2C1=O,-73,1.2*,1,8,-1
COC(=O)c1ccc2nc(NC(=O)C3CCCCC3)sc2c1,3,0,6,10,-2
CCCNC(=O)CN1C(=O)NC(CCc2ccccc2)C1=O (configuration not stated),1,0,-1,-4,-1
O=C(Nc1ccc(Cl)c(Cl)c1)N[C@H]1CC[C@@H](CCn2cc(C3CCCC3)nn2)O[C@H]1CO,-1,·,2,-30,3
O=C(N/C(=C\c1ccco1)C(=O)N1CCCCC1)c1ccc([N+](=O)[O-])cc1,-4,0,3,12,17*
C[C@@H]1CN([C@H](C)CO)C(=O)c2cccc(NC(=O)Nc3ccc(C(F)(F)F)cc3)c2O[C@H]1CN(C)S(=O)(=O)c1cccs1,-1,-1,2,8,17*
Cc1ccc(F)cc1-c1nc(NC(C)C)nc2cc(-c3ccccc3)sc12,0,0,0,66*,·
C=C1c2cccc(O)c2C(O)=C2C(=O)[C@]3(O)C(O)=C(C(N)=O)C(=O)[C@@H](N(C)C)[C@@H]3[C@@H](O)[C@H]12,94*,0,35*,·,·
C[C@H](CO)N1C[C@H](C)[C@@H](CN(C)Cc2ccncc2)Oc2ncc(C3=CCCCC3)cc2C1=O,3,0,3,-3,0
O=C(C[C@H]1CC[C@H]2[C@@H](COC[C@@H](O)CN2Cc2nccs2)O1)NCc1ccccc1F,-1,0,0,19,0
C#CCOCCOCCOCCNc1nc(N2CCN(C(=O)CCCCCCCCCCNC(=O)Cn3cc(C[C@@H](C)O)nn3)CC2)nc(N2CCN(C(=O)CCCCCCCCCCNC(=O)[C@H](CO)n3cc(CCCSC)nn3)CC2)n1,0,0,-3,-9,20*
CC(C)S(=O)(=O)C1=NSC2=NC(=O)/C(=C\c3ccc(-c4cccc(C(=O)O)c4)o3)C(=N)N21,12,·,·,-6,21*
COc1nc(-c2ccccc2)c2cc(C)ccc2n1,-1,0,8,72*,-5
CO[C@H]1CN(C)C(=O)c2ccc(NS(=O)(=O)c3ccccc3)cc2OC[C@@H](C)N(C)C[C@H]1C,-1,0,-4,14,3
O=C(C[C@@H]1CC[C@H]2[C@@H](COC[C@@H](O)CN2Cc2cccc(Cl)c2)O1)N1CCCCC1,-1,0,-1,4,-4
